# In PubChem BioAssay (Tox21):
# Inconclusive results are not listed. A call without a number means that no potency is given here. The source made the active and inactive calls. Unless noted, the call rests on the fitted dose curve; in most records, active means well fitted curve in the direction sought with a large enough effect in the repeat runs; inconclusive means weak or mixed curves; inactive means no such curve, though single readings can be large; an effect the other way counts as inactive or inconclusive.
# Columns and labels:
# [1] = biological target: Progesterone receptor (Homo sapiens) (UniProt P06401); experiment: qHTS assay to identify small molecule antagonists of the progesterone receptor (PR) signaling pathway (AID 1346795; active means well fitted inhibition curve with a large enough effect in the signal ratio in the repeat runs, not every such curve was filed as active; the % refers to the signal ratio; further: potency means the concentration at half of the fitted maximal effect)
# Outline: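 HEK293T PR-UAS-bla reporter cells in charcoal-stripped serum (2%) received compound after a 6 hr settling period, followed by R5020 agonist at 1 nM final; 16 hr incubation preceded the FRET substrate step and fluorescence measurement.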
# [2] = qHTS assay to identify small molecule agonists of the TGF-beta/Smad signaling pathway (AID 1346859; active means well fitted activation curve with a large enough effect in the signal ratio in the repeat runs, not every such curve was filed as active; the % refers to the signal ratio; further: series mostly up to about 77 µM)
# Outline: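 Smad-responsive beta-lactamase reporter cells (HEK 293T) received compounds from DMSO stocks after overnight attachment, were incubated 5 hr, then treated 2 hr with FRET substrate before dual-emission fluorescence measurement (405 nm excitation).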
# [3] = biological target: Thyrotropin-releasing hormone receptor (Homo sapiens) (UniProt P34981); experiment: qHTS assay to identify small molecule antagonists of the thyrotropin-releasing hormone receptor (TRHR) signaling pathway (AID 1346877; active means well fitted inhibition curve with a large enough effect in the repeat runs, not every such curve was filed as active; further: series mostly up to about 51 µM)
# Outline: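 Antagonism is measured as suppression of the calcium response to 1 nM TRH in TRHR-HEK293 cells that have been dye-loaded for 2 h at 37 °C after overnight plating. Each compound is tested at 15 concentrations in triplicate.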
# [4] = biological target: Thyrotropin-releasing hormone receptor (Homo sapiens) (UniProt P34981); experiment: qHTS assay to identify small molecule agonists of the thyrotropin-releasing hormone receptor (TRHR) signaling pathway (AID 1346891; calls by dose curve; further: potency means the concentration at half of the fitted maximal effect;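 on activation: HEK293 cells expressing TRHR with calcium dye readout; series mostly up to about 58 µM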)
# Outline: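 Agonist-mode calcium mobilisation screen: TRHR-transfected HEK293 cells cultured overnight (18 h), dye-loaded for 2 h at 37 °C, exposed to compounds, and monitored by fluorescence for 3 min.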
# [5] = qHTS assay to identify small molecule antagonists of the progesterone receptor (PR) signaling pathway - cell viability counter screen (AID 1346798); further: nearly all actives have a fitted effect of over 50% in size; further: potency means the concentration at half of the fitted maximal effect
# Outline: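 Same-well multiplex: after 16 hr at 37C with compound and R5020 stimulation, HEK293T cells carrying a UAS-bla reporter received LiveBLAzer substrate (2 hr RT), then CellTiter-Glo (30 min RT) for luminescent viability.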
# [6] = qHTS assay to identify small molecule antagonists of the TGF-beta/Smad signaling pathway - cell viability counter screen (AID 1346824); further: nearly all actives have a fitted effect of over 50% in size
# Outline: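 Cytotoxicity counter-screen run in the same wells as the beta-lactamase Smad reporter read: CellTiter-Glo luminescence after 30 min at room temperature. HEK 293T SBE-bla cells had 5 hr compound exposure at 37 C with TGF-beta1 (0.25 ng/mL stock).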
# [7] = qHTS assay to identify small molecule agonists of the TGF-beta/Smad signaling pathway - cell viability counter screen (AID 1346829); further: nearly all actives have a fitted effect of over 45% in size; further: potency means the concentration at half of the fitted maximal effect
# Outline: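 Tox21 qHTS format: SBE-bla HEK 293T cells treated with DMSO-dissolved compounds for 5 hr; CellTiter-Glo luminescence after 30 min at room temperature.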
# [8] = qHTS assay to identify small molecule agonists of the progesterone receptor (PR) signaling pathway - cell viability counter screen (AID 1346799; calls by dose curve; further: nearly all actives have a fitted effect of over 45% in size; further: potency means the concentration at half of the fitted maximal effect)
# Outline: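 Counter screen for cytotoxicity: compound-treated PR-UAS-bla HEK293T cells (16 hr, 37C, 5% CO2) were assayed with CellTiter-Glo, luminescence measured after 30 min at room temperature.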
# Thyrotropin-releasing hormone receptor (Homo sapiens), sequence (P34981 whole entry, looked up): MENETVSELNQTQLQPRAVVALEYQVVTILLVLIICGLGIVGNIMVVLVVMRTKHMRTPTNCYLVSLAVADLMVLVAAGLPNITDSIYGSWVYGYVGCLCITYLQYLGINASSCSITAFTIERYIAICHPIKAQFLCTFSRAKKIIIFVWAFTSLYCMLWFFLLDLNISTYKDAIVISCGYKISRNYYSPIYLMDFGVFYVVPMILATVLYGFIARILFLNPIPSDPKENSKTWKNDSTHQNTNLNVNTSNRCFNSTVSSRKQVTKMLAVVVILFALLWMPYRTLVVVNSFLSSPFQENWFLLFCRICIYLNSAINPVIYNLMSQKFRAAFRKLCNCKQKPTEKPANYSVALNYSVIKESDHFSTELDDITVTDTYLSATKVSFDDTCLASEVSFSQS
# Progesterone receptor (Homo sapiens), sequence (P06401 whole entry, looked up): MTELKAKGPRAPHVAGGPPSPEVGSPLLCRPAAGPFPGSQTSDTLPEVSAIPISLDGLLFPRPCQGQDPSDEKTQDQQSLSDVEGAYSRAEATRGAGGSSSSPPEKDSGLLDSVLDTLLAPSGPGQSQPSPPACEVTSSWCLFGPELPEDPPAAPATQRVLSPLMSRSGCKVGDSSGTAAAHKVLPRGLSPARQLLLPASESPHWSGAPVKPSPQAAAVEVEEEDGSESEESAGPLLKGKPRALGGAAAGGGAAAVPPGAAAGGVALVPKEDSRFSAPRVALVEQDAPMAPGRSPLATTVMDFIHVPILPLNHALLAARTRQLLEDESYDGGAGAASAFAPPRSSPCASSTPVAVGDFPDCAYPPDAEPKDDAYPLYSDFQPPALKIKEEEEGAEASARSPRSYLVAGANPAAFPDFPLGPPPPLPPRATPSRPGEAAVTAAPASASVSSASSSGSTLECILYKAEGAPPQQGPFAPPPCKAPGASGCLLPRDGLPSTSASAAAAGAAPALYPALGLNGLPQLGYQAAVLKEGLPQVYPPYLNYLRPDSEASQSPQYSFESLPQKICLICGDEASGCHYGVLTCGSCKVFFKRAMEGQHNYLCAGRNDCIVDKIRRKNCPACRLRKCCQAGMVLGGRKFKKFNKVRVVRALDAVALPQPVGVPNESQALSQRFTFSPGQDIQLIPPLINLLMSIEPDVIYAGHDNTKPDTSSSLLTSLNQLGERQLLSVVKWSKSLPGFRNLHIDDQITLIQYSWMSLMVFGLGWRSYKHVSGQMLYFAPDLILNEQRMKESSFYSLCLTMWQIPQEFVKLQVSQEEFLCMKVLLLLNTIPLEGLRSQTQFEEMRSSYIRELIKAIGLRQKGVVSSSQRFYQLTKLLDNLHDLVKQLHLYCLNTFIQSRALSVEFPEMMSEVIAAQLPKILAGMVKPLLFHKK
Structure (SMILES),Potency [1],Potency [2],Potency [3],Potency [4],Potency [5],Potency [6],Potency [7],Potency [8]
C=C(C)C(=O)OCC(O)COc1ccc(C(C)(C)c2ccc(OCC(O)COC(=O)C(=C)C)cc2)cc1 (stereo unspecified),61.1 µM (active),inactive,inactive,inactive,–,–,–,–
Cc1cccc2c1cc1ccc3cccc4ccc2c1c34,–,–,inactive,inactive,inactive,inactive,inactive,–
O=C1Cc2cc(CCN3CCN(c4nsc5ccccc45)CC3)c(Cl)cc2N1,inactive,inactive,inactive,inactive,inactive,inactive,inactive,inactive
Cc1cc(=O)oc2cc(N(C)C)ccc12,–,–,inactive,–,–,inactive,inactive,–
CCCC(=O)OC[C@@H](OC(=O)CCC)[C@@H](OC(=O)CCC)[C@H](Cn1c2nc(=O)[nH]c(=O)c-2nc2cc(C)c(C)cc21)OC(=O)CCC,–,–,inactive,–,inactive,inactive,inactive,–
O=C(Nc1cccc([N+](=O)[O-])c1)c1cc2ccccc2cc1O,–,inactive,inactive,–,24.3 µM (active),–,–,inactive
On1ccccc1=S,0.539 µM (active),inactive,inactive,inactive,0.605 µM (active),inactive,inactive,0.959 µM (active)
Oc1ccc(C2(c3ccc(O)cc3)CC3CC2C2CCCC32)cc1 (stereo unspecified),–,inactive,inactive,inactive,41.6 µM (active),–,inactive,58.7 µM (active)
Cc1cc(O)c(C(C)(C)C)cc1C(C)(C)C,–,inactive,–,inactive,–,–,49 µM (active),48.6 µM (active)
CNCc1cc(F)ccc1Oc1ccc(Cl)c(Cl)c1,61.1 µM (active),inactive,–,34.7 µM (active),inactive,inactive,inactive,inactive
O=[N+]([O-])c1ccccc1Nc1ccccc1,–,inactive,inactive,inactive,inactive,inactive,inactive,inactive
O=C(NOCC1CC1)c1ccc(F)c(F)c1Nc1ccc(I)cc1Cl,–,inactive,inactive,inactive,–,inactive,inactive,–
CCN(C(=O)c1cc(C)cc(OC[C@H](C)Nc2ccncc2)c1)C(C)C,–,inactive,inactive,inactive,inactive,inactive,inactive,inactive
N=C1N=C(N)c2cc3ccccc3cc21,–,–,inactive,inactive,27.3 µM (active),–,–,27.3 µM (active)
